Where “and” joins values, the source holds several entries; their conditions need not be identical. Equal values may be shown once. The campaign covered roughly 420,000 compounds. About 50,000 (12%) were called active. Where a call stands in place of a potency, no number is given. About 26% were inconclusive and are not listed. Only a selection was taken, and actives are over-represented in it overall. Values without a mark were called inactive. Calls come from the whole dose curve; as a rule, active = well fitted inhibition curve with a large enough effect; inconclusive = small, poorly fitted or top-dose-only effect; inactive = flat fitted curve, though single readings scatter.
Potency is the fitted concentration of half-maximal effect.

This assay can be described thus: qHTS for Inhibitors of human tyrosyl-DNA phosphodiesterase 1 (TDP1): qHTS in cells in presence of CPT. Note: nearly all actives have a fitted effect of over 55% in size. The note with it: chicken DT40 Tdp1-/-;hTDP1 cells + 20 nM CPT, ATP luminescence, 48 h; series mostly up to 46.2 µM. In a few lines:
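Chicken DT40 Tdp1-/- cells stably complemented with human TDP1 were seeded at 400 cells/well in medium containing 20 nM camptothecin, exposed to pin-transferred compounds, and grown at 37 °C for at least 48 hr. Viability was read as ATP luminescence.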
In general terms: In qHTS, concentration-response curves come from the screen itself.
Take `O=C(Nc1ccc2oc(-c3ccc(O)c(Br)c3)nc2c1)c1cc2ccccc2o1`: the Potency result was “inactive”.
In the case of `CCCOc1ccc(N2CC(C(=O)Nc3ccccn3)CC2=O)cc1` (stereo not drawn), the Potency result was “inactive”.
Same read-out and setting: the same measure for `COc1ccc(CC(=O)N2CC(=O)Nc3ccc(Br)cc3C2c2ccc(F)cc2)cc1OC` (stereo not drawn): 16.4 µM (active); for `CCc1cccc(NC(=O)CCNS(=O)(=O)c2cccc3nonc23)c1`: “inactive”.
Turning to `Nc1scc[n+]1Cc1cccc2cccnc12`, the Potency entry is “inactive”.
The same measure, in the same setting: the same measure for `Cc1ccccc1Nc1nnc(C)c(=O)[nH]1`: “inactive”.
For `O=C(Nc1ccc(F)c([N+](=O)[O-])c1)C1CCCO1` (stereo not drawn), the Potency result is “inactive”.
Still for that read-out and setting: the same measure for `COc1cccc(CNC(=O)CCN2C(=S)NC(C)(C)CC2C)c1` (stereo not drawn): “inactive”.
On the same count and under the same terms, the same measure for `Cc1cc(C)cc(NS(=O)(=O)c2ccc(F)cc2)c1`: “inactive”; for `O=C(NCCc1ccc(Cl)cc1)C1CCCN1C(=O)NCc1ccccc1` (stereo not drawn): “inactive”.
Same read-out and setting: the same measure for `CC(C)CN(C(=O)CSc1ncnc2sccc12)C1CCS(=O)(=O)C1` (stereo not drawn): “inactive”; for `CCCCCC(O)(CCN1CCCCC1)c1ccccc1` (stereo not drawn): “inactive”; for `CCN(C(=O)CSc1cccc[n+]1[O-])c1ccccc1`: “inactive”.
On to `CCOCCOC(=O)C1=C(C)NC(=O)NC1c1ccc2c(c1)OCO2` (stereo not drawn), for which the Potency result was “inactive”.
The same measure, in the same setting: the same measure for `Cc1c(NC(=O)c2cc(-c3ccc(Br)cc3)on2)c(=O)n(-c2ccccc2)n1C`: “inactive”; for `Cc1ccc2c(c1)N(C(=O)Nc1ccc(Br)cc1F)CCO2`: “inactive”; for `CCN1CCN(c2cc(C)c3cc(NC(=O)c4cc(Cl)ccc4OC)ccc3n2)CC1`: 4.61 µM (active).
Same read-out and setting: the same measure for `COc1cc(OC)cc(C2=Cc3ccccc3C(CC(=O)c3ccco3)N2c2ccc(-c3cnc(OC)nc3)cc2)c1` (stereo not drawn): “inactive”; for `COc1cc(C2C(C(=O)c3sc(C)nc3C)=C(O)C(=O)N2CCN(C)C)cc(OC)c1OC` (stereo not drawn): “inactive”; for `COc1ccc(S(=O)(=O)NC(C)C(=O)NCc2ccncc2)cc1Cl` (stereo not drawn): “inactive”.
Consider `COc1ccccc1N1CCN(CCN2C(=O)c3ccccc3C(C)(C)C2=O)CC1`, for which the Potency was 14.6 µM (active).
Turning to `COC(=O)Cc1ccc(OCC(=O)NC2CCCC2)cc1`, the Potency entry is “inactive”.
Same read-out and setting: the same measure for `CCc1nc2ccccc2c(C(=O)NCc2ccc(OC)cc2)c1C`: “inactive”; for `Cc1cc(C)cc(OCC(=O)NC(C)c2ccccc2)c1` (stereo not drawn): “inactive”; for `Cc1ccc2nc(-c3ccc(C)c(NC(=O)Cc4ccccc4)c3)oc2c1`: “inactive”.
Same read-out and setting: the same measure for `COc1cc(SC)ccc1C(=O)NCCOc1ccccc1Cl`: “inactive”; for `CCN(C(=O)COc1ccc(C(=O)c2ccccc2)cc1)c1ccccc1`: 18.4 µM (active); for `Cc1nc(SCC(=O)N2CCN(c3ccccc3)CC2)[nH]c(=O)c1C`: “inactive”.
Consider `CC(=O)NS(=O)(=O)c1ccc2c(c1)Cc1cc(S(=O)(=O)NC(C)=O)ccc1-2`, for which the Potency entry was “inactive”.
With `O=C(NC1CCCCC1)C1CCCN(S(=O)(=O)c2ccc(Br)s2)C1` (stereo not drawn), the Potency result is “inactive”.
Same read-out and setting: the same measure for `Cc1cc(C(=O)NCCc2ccc(Cl)cc2)n(-c2ccccc2)n1`: 20.6 µM (active); for `CC(=O)c1c(C)[nH]c(C(=O)OCC(=O)NCCC(C)C)c1C`: “inactive”; for `CCc1ccc(OCC(=O)OC(C)C(=O)NC2CC2)cc1` (stereo not drawn): “inactive”.
The same measure, in the same setting: the same measure for `Cc1cc2c(cc1C)NC1(C[C@H]3CCC(=O)N4CC[C@@H](C1)[C@@H]34)C(=NC(C)(C)CC(C)(C)C)N2` (stereo partly drawn): 20.6 µM (active); for `Nc1nc2c(ncn2[C@@H]2O[C@H](CNS(=O)(=O)N3CCc4ccccc4C3)[C@@H](O)[C@H]2O)c(=O)[nH]1`: “inactive”.
On the same count and under the same terms, the same measure for `CC(=O)Nc1ccc(S(=O)(=O)N2CCn3cccc3C2C)cc1` (stereo not drawn): “inactive”; for `COC(=O)C1=C(C(=O)OC)[C@@H]2N(C)c3ccccc3[C@@]23C[C@@H](C(=O)OC)N(C(=O)c2ccco2)C3=N1`: “inactive”; for `Cc1ccc(S(=O)(=O)CCC(=O)OCC(=O)N(C)C2CCS(=O)(=O)C2)cc1` (stereo not drawn): “inactive”.
In the case of `COc1ccc(C(=O)Nc2ccc3nc(N4CCCCC4)cc(C)c3c2)cc1OC`, the Potency was 23.1 µM (active) and 20.6 µM (active).
Same read-out and setting: the same measure for `COC(=O)c1ccccc1NC(=O)CSc1ccccn1`: “inactive”.
Consider `CCCS(=O)(=O)NC(=O)C1(C)CCCN(C(=O)c2cccs2)C1` (stereo not drawn), for which the Potency result is “inactive”.
Still for that read-out and setting: the same measure for `COc1ccc(C2(O)C(=O)Nc3ccccc32)cc1` (stereo not drawn): “inactive”; for `CN(C)S(=O)(=O)c1cc(C(=O)Nc2ccn(C)n2)c(Cl)cc1Cl`: “inactive”; for `COc1cc(OC)cc(C(=O)NNC(=O)Cc2cccs2)c1`: “inactive”.
Still for that read-out and setting: the same measure for `CCOc1ccc(OCC)c(NC(=O)CCS(=O)(=O)c2ccc(C)cc2)c1`: “inactive”; for `CCC(C)[C@@H](C(=O)N1CCNCC1)n1cc(CCCCN)nn1` (stereo partly drawn): “inactive”; for `O=C(Nc1ccn(Cc2ccccc2)n1)c1n[nH]c([N+](=O)[O-])c1Cl`: “inactive”.
`C=C(C)COc1ccc(-c2ncncc2-c2ccc(OC)cc2)c(O)c1`: the Potency result is “inactive”.
Turning to `CC(C)c1ccc(NS(=O)(=O)c2ccc3[nH]cc(C(=O)NC4CCCC4)c(=O)c3c2)cc1`, the Potency result is “inactive”.
Same read-out and setting: the same measure for `Cc1ccc(NC2CCCN(C(=O)CCC3(C)CC3)C2)cc1C` (stereo not drawn): “inactive”.
The same measure, in the same setting: the same measure for `CCOc1ccc(N(CC)C(=O)c2cc3c(=O)oc4ccccc4c3s2)cc1`: “inactive”.
Take `CC(OC(=O)/C=C/c1ccccc1)C(=O)NC1CCCCC1C` (stereo not drawn): the Potency entry was “inactive”.
On the same count and under the same terms, the same measure for `O=C(CCCC(=O)N1CCN(c2cccc(Cl)c2)CC1)c1ccccc1`: 14.6 µM (active).
Take `NC(c1csc(NC(=O)Nc2cccc(C(F)(F)F)c2)n1)C1CCCCC1` (stereo not drawn): the Potency is 20.6 µM (active).
The same measure, in the same setting: the same measure for `CC(C)c1nc(CNC(=O)CC2C(=O)NCCN2Cc2cccc(F)c2F)cs1` (stereo not drawn): “inactive”.
For the compound `Cc1nc2cc(NC(=O)NCc3ccccc3)ccc2o1`, the Potency result was “inactive”.
Still for that read-out and setting: the same measure for `CC(=O)C(C)n1cnc2scc(-c3ccc(C)cc3)c2c1=O` (stereo not drawn): “inactive”; for `Cc1cc(=O)oc2c1ccc1ccccc12`: “inactive”.
Still for that read-out and setting: the same measure for `COc1ccc(S(=O)(=O)N2CCCC(C(=O)N3CCN(C)CC3)C2)cc1C` (stereo not drawn): “inactive”; for `Cc1ccc(Cl)cc1NC(=O)C1CCN(S(C)(=O)=O)CC1`: 6.51 µM (active).
With `Cc1ccccc1-c1nc(SCC(=O)N(C)c2ccccc2)c2c(=O)n(C)c(=O)n(C)c2n1`, the Potency was 20.6 µM (active).
The same measure, in the same setting: the same measure for `Nc1ccccc1Sc1cc(Cl)nnc1Cl`: “inactive”.
Take `O=C(NCc1ccc(Cl)cc1)NCc1ccc(Cl)cc1`: the Potency result is “inactive”.
As to `O=C(CCNC(=O)c1ccccc1Cl)NN=Cc1ccco1`, the Potency result was “inactive”.
With `Cc1ccc(Cl)cc1NC(=O)C1CCCN(c2cnccn2)C1` (stereo not drawn), the Potency entry was “inactive”.
On the same count and under the same terms, the same measure for `COc1ccccc1C(=O)NCCC(=O)NC(C)CCc1ccccc1` (stereo not drawn): “inactive”.
In the case of `FC(F)(F)c1cc(Nc2nc3ccccc3c3nncn23)ccc1Cl`, the Potency is 23.1 µM (active).
The same measure, in the same setting: the same measure for `COC(=O)C1CCN(C(=O)COC(=O)c2cc(S(=O)(=O)N3CCOCC3)ccc2C)CC1`: “inactive”; for `COc1ccc(C=Nc2cccc3ncccc23)cc1`: “inactive”; for `CC(C)C(=O)NCC(c1cccs1)S(=O)(=O)c1ccc(F)cc1` (stereo not drawn): “inactive”.
Turning to `O=C(NCc1ccccc1)C(c1cccnc1)N(C(=O)c1csnn1)c1ccc(F)cc1` (stereo not drawn), the Potency result is “inactive”.
On to `COc1ccccc1-c1ccc(C(=O)N(C)C(C)c2ccon2)c(N2CCN(c3ccccc3F)CC2)n1` (stereo not drawn), for which the activity change, negative = growth inhibition was 15.9% [at 9.04 µM].
As to `Cc1sc2nc(SCCO)n(-c3ccccc3)c(=O)c2c1C`, the Potency was 13 µM (active).
On to `C=CCn1c(CCNC(=O)c2ccccc2F)nnc1SCC(=O)Nc1ccc(OC)cc1`, for which the Potency result was “inactive”.
On the same count and under the same terms, the same measure for `CC(=O)Nc1ccc(NC(=O)COC(=O)c2ccccc2C(=O)c2ccccc2)cc1`: “inactive”.
Turning to `Cc1ccc(C(CNC(=O)Nc2ccccc2)N2CCN(C)CC2)cc1` (stereo not drawn), the Potency entry was “inactive”.
The same measure, in the same setting: the same measure for `CCCNC(=O)c1ccc(N2CCC3(CC2)CC(c2ccc(Cl)cc2)=NO3)c([N+](=O)[O-])c1`: 23.1 µM (active); for `COc1ccc(-c2cc(C(F)(F)F)n3nc(-c4ccccc4)cc3n2)cc1OC`: 10.3 µM (active); for `O=C1/C(=C\c2ccsc2)NC(=S)N1c1ccccc1`: “inactive”.
The same measure, in the same setting: the same measure for `Cc1ccc(Cl)cc1NC(=S)N(CCN(C)C)Cc1cccs1`: “inactive”.
Still for that read-out and setting: the same measure for `Clc1ccc(-c2nnc(-c3ccccc3)nc2N2CCSCC2)cc1`: 16.4 µM (active); for `COc1ccc(NC(=O)c2cc(=O)[nH]c3ccccc23)cc1S(=O)(=O)N1CCOCC1`: “inactive”; for `COc1ccc(C(=O)NCCc2ccc(S(N)(=O)=O)cc2)cc1OC`: “inactive”.
As to `COc1ccc(CCNC(=O)COC(=O)c2cc(=O)c3ccccc3o2)cc1`, the Potency entry is “inactive”.
Still for that read-out and setting: the same measure for `O=[N+]([O-])c1ccc(O)c(/C=N/Nc2ccccc2[N+](=O)[O-])c1`: 3.26 µM (active); for `O=C(C(=O)N1CCc2ccccc2C1)c1c[nH]c2ccccc12`: “inactive”; for `CCOC(=O)c1ccc(NC(=S)Nc2cc(C)cc(C)n2)cc1`: “inactive”.
The same measure, in the same setting: the same measure for `O=C(COc1ccccc1F)Nc1ccc(C(=O)OCc2cc(=O)n3nc(C4CC4)sc3n2)cc1`: “inactive”.
Same read-out and setting: the same measure for `COc1ccc(CNC(=O)Cn2nnc(-c3ccccc3F)n2)cc1`: “inactive”; for `COC(=O)c1c(NC(=O)COc2ccc(Cl)cc2Cl)sc2c1CC(C)(C)NC2(C)C`: 7.31 µM (active); for `c1ccc(CN2CCC(N=C3NN=C(c4ccc5c(c4)OCCO5)CS3)CC2)cc1`: “inactive”.
For `CC(C)CC(=O)NC(=S)Nc1ccc(F)cc1F`, the Potency entry was “inactive”.
The same measure, in the same setting: the same measure for `CC(NC(=O)CCCC1CCCCC1)c1ccc(S(N)(=O)=O)cc1` (stereo not drawn): “inactive”; for `Cc1cccc2c1N(CCOc1ccccc1)C(=O)C2=O`: 2.06 µM (active).
Same read-out and setting: the same measure for `COc1ccc(OC)c(C(C)NC(=S)Nc2ccc(S(=O)(=O)Nc3ncccn3)cc2)c1` (stereo not drawn): “inactive”; for `CSc1n[nH]c(-c2ccco2)n1`: “inactive”; for `Cc1sc2ncn(CC(=O)NCCCC(=O)NCc3ccc(F)cc3)c(=O)c2c1C`: “inactive”.
Same read-out and setting: the same measure for `COc1cccc(N2C(=O)CC(N3CCc4ccccc4C3)C2=O)c1` (stereo not drawn): “inactive”.
As to `Cc1cccc(NC(=O)CSc2ncc(-c3ccccc3)[nH]2)c1C`, the Potency is 25.9 µM (active).
The same measure, in the same setting: the same measure for `Clc1cc(-c2ccc(/C=N/n3cnnc3)o2)ccc1Br`: “inactive”; for `Cc1cc(C(=O)CC#N)c(C)n1-c1c(C)n(C)n(-c2ccccc2)c1=O`: “inactive”; for `CCCc1[nH]nc2c1C(c1ccc(OC)c(Cn3nc(C)c(Br)c3C)c1)C(C#N)=C(N)O2` (stereo not drawn): “inactive”.
The same measure, in the same setting: the same measure for `COc1ccc(-c2csc(Nc3ccc(O)cc3)n2)cc1`: 10.3 µM (active).

The record behind these values is PubChem BioAssay AID686979 (National Center for Advancing Translational Sciences (NCATS), 2013).
